Assay outcomes from PubChem.
A selection: hits, their analogues and other compounds. The true share with any hit is near 12%.
Pf growth 48h = inhibits P. falciparum growth in the first generation, 48 h; P. falciparum luciferase growth in erythrocytes, 48 h; Potency, µM (titrated, usually from 28.7 µM), actives largely listed as inhibitors; AID 504832; actives 5.9% (n = 310,000)
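First compound was added to culture medium, then infected red cells at 0.1% parasitemia and 2% hematocrit (final). After incubation at 37 C under 5% CO2, luciferase detection reagent was dispensed and light output recorded.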
SARS PLP yeast = SARS-CoV PLP inhibition in yeast; S. cerevisiae expressing SARS-CoV PLpro, growth rescue; actives 0.19% (n = 330,000); AID 485353; Potency, µM (top dose mostly 32.9 µM), actives largely listed as activators; calls by dose curve; note: nearly all actives have a fitted effect of over 55% in size
NS1 function inh = influenza NS1 inhibition; AID 2326; actives 0.4% (n = 270,000); Potency, µM (titrated, usually from 46.1 µM); calls by dose curve; note: actives are rising curves; nearly all actives have a fitted effect of over 50% in size
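Growth recovery, yeast-based: influenza A NS1 expressed in S. cerevisiae causes slow growth, and suppressors are detected by OD600. The parent strain without NS1 is used as positive control.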
AMA1-RON2 inh = inhibitors of Plasmodium falciparum AMA1-RON2 interaction. AlphaScreen AMA1-biotinylated RON2 peptide binding. AID 720542. actives 0.2% (n = 360,000). Potency, µM (series often up to 58.2 µM), usual class: inhibitors; note: nearly all actives have a fitted effect of over 45% in size
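AMA1 (3D7) with his tag at 25 nM final met compounds first, then biotinylated RON2 peptide at 25 nM; detection used donor plus acceptor beads, 10 µg/mL apiece, read by AlphaScreen after 30 min at room temperature.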
Pf growth 96h = inhibits malaria parasite growth, 96 h; P. falciparum luciferase reporter growth, 96 h; Potency, µM (series often up to 28.7 µM), most hits filed as inhibitors; actives 6.9% (n = 320,000); AID 504834
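Plates of compound plus infected erythrocytes (2% hematocrit, 0.05% parasitemia final) incubate 96 hours, 37 C, 5% CO2. Detection reagent added; reduced luminescence from the parasites' luciferase reporter flags inhibition.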
HCV inhibitor = inhibitors of hepatitis C virus infection. Huh7.5.1 HCVcc-Cre infection, luciferase reporter, 44 h. actives 3.4% (n = 340,000). AID 651820. Potency, µM (highest dose often 41.8 µM), hits mostly inhibitors
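A cell-based infection assay in which seeded cells (1,000 per well) receive test compound after 4 h, are inoculated with HCVcc-Cre at approximately 0.5 moi, and are incubated 44 h before luminescence detection.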
Flu NS1 inh = influenza NS1 function inhibition validation; shares compounds with NS1 function inh; influenza NS1 function cell assay, 15-point titration; activity change, negative = inhibition, % at 32.9 µM; 1,400 tested, under 10 active; AID 492980; calls by dose curve
PR8 titer = influenza virus titer reduction, NS1 project. shares compounds with NS1 function inh. MDCK infected influenza A/PR/8/34, virus titer TCID50; hits give low values. virus titer (log TCID50), log10 TCID50 at 5 µM. actives 30% (n = 95). AID 504647; call rule not given here
Numbers stand for hits; . = inactive; ? = inconclusive; / = not tested or not shown; [ ] = another dose, or the depositor's remark. Unless noted, calls come from the whole dose curve; as a rule, active = well fitted curve in the direction sought with a large enough effect; inconclusive = small, poorly fitted or top-dose-only effect, or another doubt; inactive = no such curve, though single readings can be large; an effect the other way counts as inactive or inconclusive.

SMILES	Pf growth 48h	SARS PLP yeast	NS1 function inh	AMA1-RON2 inh	Pf growth 96h	HCV inhibitor	Flu NS1 inh	others
O=C(Nc1ccc(Oc2ccc(NC(=O)c3ccco3)c(NC(=O)c3ccco3)c2)cc1)c1ccco1	?	.	8.9µM	.	.	25µM	.	PR8 titer=.
CSc1nc(N)nc2c1ncn2C1OC(CO)CC1O (stereo unspecified)	/	/	/	.	/	.	/
COc1ccc(S(=O)(=O)N2CCOCC2)cc1NC(=O)CCOc1ccc(C(C)(C)C)cc1	?	.	/	.	?	?	/
NC1=NC(=O)/C(=C\c2cc([N+](=O)[O-])ccc2Cl)S1	.	.	/	.	.	.	/
O=c1[nH]c(=O)n(Cc2ccccc2)c2c1CCC2	.	.	.	.	/	.	/
Cn1c(SCC(=O)NNC(=S)Nc2ccccc2)nnc1-c1ccncc1	.	.	3.2µM	/	.	/	.
Cc1c(Cc2ccccc2)sc(NC(=O)/C=C/c2cccc3ccccc23)c1C(N)=O	.	.	.	.	?	.	/
COc1ccc(-c2cc(C)no2)cc1S(=O)(=O)N1CCCCC1	.	.	.	.	?	.	/
O/N=C/c1ccc2cccc(OCc3ccccc3)c2n1	.	.	.	.	.	?	/
O=C1C=CC(=O)C(C2=C3C(=O)N(CCc4ccccc4)CC(=O)N3CCC2)=C1	.	.	14µM	.	.	?	.
O=C(CCc1nnc(CCCc2ccccc2)o1)NCCc1ccccc1	.	.	.	.	.	.	/
Cc1ccc(NC(=S)N2CCN(Cc3ccccc3)CC2)c(C)c1	.	.	?	.	?	.	.
COc1cc(NC(=O)COC(=O)c2cc(S(=O)(=O)N3CCCCC3)ccc2Cl)c(C)cc1[N+](=O)[O-]	.	.	14µM	.	.	?	.	PR8 titer=.
Cc1cccc(NC(=S)N(Cc2cccs2)Cc2cc3cc(C)cc(C)c3[nH]c2=O)c1	.	.	.	.	?	?	/
COc1ccc(-c2cc(C(=O)Nc3nc4c(C)cccc4s3)c3ccccc3n2)cc1OC	.	.	11µM	.	?	?	.
CC1(C)Cc2c(C#N)c(NCC3CCCO3)nc(-c3ccco3)c2CO1 (stereo unspecified)	?	.	.[9.22 µM]	.	/	?	/
COc1cc(Cl)cc(C(c2c(C(=O)O)[nH]c3ccccc23)c2c(C(=O)O)[nH]c3ccccc23)c1O	.	.	2.5µM	.	?	?	.
Cc1ccc(C(=O)NC(=S)Nc2cccc(NC(=O)c3ccccc3Cl)c2)cc1[N+](=O)[O-]	.	.	11µM	.	.	?	?
CCOC(=O)C1=C(CSc2nc3c(cc2C#N)CN(C)CC3)OC(N)=C(C#N)C1c1ccncc1 (stereo unspecified)	.	.	.	.	?	.	/
Cc1nnc(-c2cccc(Br)c2)c2cn(-c3cccc(Br)c3)nc12	?	.	8.9µM	?	?	?	.
COc1cc(/C=N/NC(=O)c2ccc(CSc3nc4ccccc4[nH]3)cc2)cc(OC)c1OC	?	.	13µM	.	.	?	?	PR8 titer=.
O=C(c1ccc(S(=O)(=O)Cc2cc(F)ccc2F)c([N+](=O)[O-])c1)N1CCCC1	.	.	/	.	?	.	/
Cc1cc(-c2nnc3n2N=C(c2ccc(-c4ccccc4)cc2)CS3)n[nH]1	10µM	.	3.2µM	.	?	.	?
O=C1CN(C(=O)COC(=O)CCC(=O)c2ccc(F)cc2)c2ccccc2N1	/	.	/	.	/	.	/
COc1ccc(C2=NN(C(=O)CCC(=O)O)C(c3ccc([N+](=O)[O-])cc3)C2)cc1 (stereo unspecified)	.	.	.	.	.	.	/
SMILES	Pf growth 48h	SARS PLP yeast	NS1 function inh	AMA1-RON2 inh	Pf growth 96h	HCV inhibitor	Flu NS1 inh	others
Cc1cc(C)c(OCC(=O)Nc2ccc(S(=O)(=O)N3CCOCC3)cc2)c(C)c1	?	.	.	.	?	/	/
Cc1cc2cc(NC(=O)c3ccco3)ccc2[nH]1	.	.	2.5µM	.	.[5.75 µM]	.	?
CCOc1cc(/C=N/NC(=O)COc2ccc(Cl)cc2)ccc1OS(=O)(=O)c1ccccc1	/	.	2µM	.	?	5µM	?	PR8 titer=.
N[C@@](CC(=O)O)(Cc1ccccc1)C(=O)O	/	/	.	/	/	/	/
CCOC(=O)C1=C(c2ccccc2)N=c2s/c(=C\c3cc(OC)c(OC)c(OC)c3)c(=O)n2C1c1cccs1 (stereo unspecified)	0.66µM	.	22µM	.	?	.	.
CN(Cc1c(C(=O)N2CCc3ccccc3C2)nc2ccc(Cl)cn12)C(C1CC1)C1CC1	?	.	.	.	.	.	/
CCOc1ccc(N2C(=O)CC(Sc3nc(C)cc(C)c3C#N)C2=O)cc1 (stereo unspecified)	.	.	13µM	.	?	.	.
NNC(=O)COc1ccc(-c2n[nH]c(C(F)(F)F)c2-c2ccc(Br)cc2)c(O)c1	9.3µM	.	11µM	.	8.3µM	.	.
CCCCn1c(CN(Cc2ccccc2)Cc2ccccc2)nc2c1c(=O)n(C)c(=O)n2C	/	/	.	.	/	.	/
COC(=O)c1cc(NC(=O)c2cc(C(C)(C)C)nn2Cc2ccc(F)cc2)ccc1N1CCOCC1	6.6µM	.	?	.	.	10µM	.
O=S(=O)(c1ccccc1)c1cccc(S(=O)(=O)N2CCCCC2)c1	.	.	2µM	.	.	.	.
CC(O)CN(C)C (stereo unspecified)	.	/	/	/	.	/	/
Cc1onc(-c2ccccc2)c1C(=O)NCCc1ccncc1	.	.	.	.	?	.	/
Cn1c(CNC(=O)CCNC(=O)c2cccc(Cl)c2)cc(=O)n(C)c1=O	.	.	.	.	?	.	/
COCCN(C(=O)CCc1ccc(OC)cc1)c1nnc(-c2ccncc2)s1	.	.	.	.	.	.	/
CN(C)S(=O)(=O)c1cc(NC(=O)COC(=O)c2ccc3c(c2)OCO3)ccc1Cl	?	.	.	.	?	.	/
Cc1ccc(-n2nc(C)c3c2OC(N)=C(C#N)C3c2ccoc2)cc1 (stereo unspecified)	/	.	2.5µM	.	/	.	.
CCn1nc(C(=O)OCc2cccc(S(=O)(=O)N(C)C)c2)c2ccccc2c1=O	.	.	?	.	.	.	?
COC(=O)c1ccc2c(c1)C(=O)/C(=C/c1ccc(C)cc1)O2	.	?	10µM	.	?	.	.
COc1cc(NS(=O)(=O)c2ccc(NC(=O)/C=C/C(=O)O)cc2)nc(OC)n1	.	.	.	.	.	.	/
C[C@@H]1CN([C@@H](C)CO)C(=O)c2cc(Br)cnc2O[C@H]1CN(C)C(=O)c1ccc2c(c1)OCO2	/	/	/	.	/	/	/
